In ChEMBL document CHEMBL1157539, “Thousands of chemical starting points for antimalarial lead identification” (Nature, 2010):

Each compound was assayed on HepG2 (assay: GSK_TCMDC: Percent inhibition of human HepG2 cell line. Test compounds present at 10uM.).
Format: functional

| SMILES | Inhibition |
| --- | --- |
| O=C(Nc1ccc2c(c1)CCN2C1CCN(Cc2ccc(C(F)(F)F)cc2F)C1)c1ccco1 (stereo not given) | 9% |
| CCCc1cc(=O)[nH]c(-n2nc(C)cc2NC(=O)C(CC)c2ccccc2)n1 (stereo not given) | 41% |
| O=C(O)C(F)(F)F.c1ccc(CCNCc2ccc(-c3cccc(-c4nc5ccccc5[nH]4)c3)cc2)nc1 | 36% |
| CC(=O)N(C)C1CCN(Cc2cccc(-c3ccc(-c4nc5cc(F)ccc5[nH]4)cc3)c2)C1.O=C(O)C(F)(F)F (stereo not given) | 24% |
| CCCNC(=O)CN1CN(c2ccccc2)C2(CCN(C(=O)c3ccc(C(C)(C)C)cc3)CC2)C1=O | 0% |
| COC(=O)c1ccccc1N1CCN(CCCCNC(=O)c2ccc(NC(=O)c3cc(Cl)cc(Cl)c3)cc2)CC1 | 20% |
| COC(=O)Nc1cc(C(F)(F)F)ccc1N1CCCC(NS(=O)(=O)c2ccc(C(C)(C)C)cc2)C1 (stereo not given) | 0% |
| CCN(CC)CCNC(=O)c1ccc(NC(=O)c2cn(-c3ccccc3)nc2-c2cccs2)cc1 | 30% |
| O=C(Nc1nccs1)c1cn(-c2ccccc2)nc1-c1ccc(Cl)s1 | 9% |
| OC(c1ccccc1)C1CN(Cc2ccccc2)CCC1(O)c1ccccc1 (stereo not given) | 4% |
| COc1ccc(CNCc2ccccc2)cc1-c1ccc(OC)c(S(=O)(=O)NCCN2CCCC2)c1.O=C(O)C(F)(F)F | 14% |
| Br.Oc1cccc(CCNCCCCCCNCCc2ccc(Cl)cc2)c1 | 23% |
| COc1ccc2c(NN=Cc3cccnc3)ccnc2c1 | 3% |
| COc1cc(C)nc2ccc(NC(=O)Nc3ccccc3[N+](=O)[O-])cc12 | 6% |
| Cc1c(CCC#N)c(NCc2ccccc2)n2c(nc3ccccc32)c1C#N | 16% |
| Cc1noc(C)c1-c1ccc2c(Nc3ccccc3N3CCOCC3)c(C(=O)NCc3ccccc3)cnc2c1.Cl | 23% |
| CNCc1ccc(CN(C)c2nc(N)c3cc(OC)c(OC)cc3n2)cc1.O=C(O)C(F)(F)F | 12% |
| COc1cc(NC(=O)Nc2ccc([N+](=O)[O-])cc2OC)c(OC)cc1Cl | 38% |
| Cc1cc(NCCc2ccccc2)nc(NC(=N)Nc2cccc(F)c2)n1 | 0% |
| Cc1ccc(NC(=O)c2ccc(NCCCN3CC(C)CC(C)C3)c([N+](=O)[O-])c2)cc1F (stereo not given) | 18% |

| SMILES | Inhibition |
| --- | --- |
| COC(=O)c1ccc(CC(C)NCC(O)c2ccc(C(O)CNC(C)Cc3ccc(C(=O)OC)cc3)cc2)cc1.O (stereo not given) | 24% |
| COc1ccc2c(N/N=C/c3ccccc3[N+](=O)[O-])cc(C)nc2c1 | 14% |
| Cc1cc(-c2cnc(N)c(-c3ccc(N4CCN(C)CC4)nc3)c2)cc(C)c1O | 0% |
| Cl.Oc1ccc(Cc2ccccc2)cc1CNC1CCCCC1 | 30% |
| Br.COc1cc(OCCCCCCON2C(=N)N=C(N)NC2(C)C)cc(OC)c1OC | 41% |
| CC(=O)Nc1ccc(CN2CCC(NC(=O)c3ccc(-c4cccc(OC(C)C)c4)s3)CC2)cc1.O=C(O)C(F)(F)F | 14% |
| COc1cc(OC)c(NC(=O)COc2ccc(C)cc2)cc1Cl | 0% |
| CCCCNC[C@@H](O)[C@H](Cc1ccccc1)NC(=O)c1cc(NCC)cc(N2CCCCS2(=O)=O)c1.Cl | 11% |
| NC1CCN(c2nc(NCCCc3ccc(O)cc3)nc(NCc3ccccc3-c3ccccc3)n2)CC1.O=C(O)C(F)(F)F | 11% |
| O=C(NCCCN1CCCC1=O)c1cnc(N2CCC(Oc3ccccc3)CC2)c(Cl)c1 | 7% |
| Nc1cc(-c2cccc(Cl)c2)nn1-c1ccnc2cc(Cl)ccc12 | 0% |
| Fc1ccc(CNc2ccc3ncc(-c4cccnc4)n3n2)cc1 | 7% |
| CCOC(=O)NC1=NC(C)(C)N(OCCCOc2ccc(C)cc2C)C(NC(=O)OCC)=N1 | 63% |
| COc1ccccc1C(=O)Nc1ccc(Nc2nc(C)cc(N(C)C)n2)cc1 | 1% |
| Cc1ccc(Cc2c[nH]c(NCCSCc3ccc(CN(C)C)s3)nc2=O)cn1 | 3% |
| Br.Oc1ccc(CCNCCCCCCNCCCc2ccc(Cl)cc2)cc1O | 13% |
| O=C(Nc1ccsc1C(=O)NC1CCCCC1)c1ccc(F)cc1 | 3% |
| COc1ccc2ccc(F)c(CC(=O)N3CCOC(CNCc4cccc(-c5ccc(F)cc5)n4)C3)c2n1 (stereo not given) | 5% |
| CC(=O)NCCNCc1cccc(C(=O)NCc2cccc(C(F)(F)F)c2)c1 | 1% |
| COc1c(C(=O)NC2CCN(Cc3ccccc3)C2)cnc2ccccc12.Cl (stereo not given) | 2% |
